Test results published in the supplement of paper PMC8728848.
Only a selection was taken, and the strongest signals are over-represented in it overall.

Legend:
Test in all cases: glycan array binding signal (z-score within array); higher = stronger binding
Settings in all cases: glycan notation: IUPAC condensed, linker removed
Fuc(a1-2)Gal = biological target: Fuc(a1-2)Gal
Outline: (§1)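 The binding signal is a Z-score computed within each array and averaged over linkers. Arrays of the same protein sequence at different concentrations or buffers were also averaged together. Data originate from 3228 arrays in the Consortium for Functional Glycomics database, kept only where the protein sequence was available.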

Fuc(a1-2)Gal(b1-3)GalNAc = biological target: Fuc(a1-2)Gal(b1-3)GalNAc
Outline: as §1

[1] = biological target: Fuc(a1-2)Gal(b1-3)GalNAc(b1-3)Gal(a1-4)Gal(b1-4)Glc
Outline: as §1

Fuc(a1-2)Gal(b1-3)GlcNAc = biological target: Fuc(a1-2)Gal(b1-3)GlcNAc
Outline: as §1

[2] = biological target: Fuc(a1-2)Gal(b1-3)GlcNAc(b1-3)GalNAc
Outline: as §1

[3] = biological target: Fuc(a1-2)Gal(b1-3)GlcNAc(b1-3)[Neu5Ac(a2-6)Gal(b1-4)GlcNAc(b1-6)]Gal(b1-4)Glc
Outline: as §1

[4] = biological target: Fuc(a1-2)[Gal(a1-3)]Gal(b1-4)[Fuc(a1-3)]GlcNAc(b1-3)GalNAc
Outline: as §1

[5] = biological target: Fuc(a1-2)[GalNAc(a1-3)]Gal(b1-3)GlcNAc(b1-2)Man(a1-3)[Fuc(a1-2)[GalNAc(a1-3)]Gal(b1-3)GlcNAc(b1-2)Man(a1-6)]Man(b1-4)GlcNAc(b1-4)[Fuc(a1-6)]GlcNAc
Outline: as §1

[6] = biological target: Fuc(a1-2)[GalNAc(a1-3)]Gal(b1-4)GlcNAc(b1-3)Gal(b1-4)GlcNAc
Outline: as §1

[7] = biological target: Fuc(a1-3)[Gal(b1-4)]GlcNAc(b1-2)Man(a1-3)[Fuc(a1-3)[Gal(b1-4)]GlcNAc(b1-2)Man(a1-6)]Man(b1-4)GlcNAc(b1-4)[Fuc(a1-6)]GlcNAc
Outline: as §1

Gal(a1-3)GalNAc = biological target: Gal(a1-3)GalNAc
Outline: as §1

[8] = biological target: Gal(b1-3)GalNAc(a1-3)[Fuc(a1-2)]Gal(b1-4)Glc
Outline: as §1

[9] = biological target: Gal(b1-3)GlcNAc(b1-6)Gal(b1-4)GlcNAc
Outline: as §1

[10] = biological target: Gal(b1-3)[Fuc(a1-4)]GlcNAc(b1-3)Gal(b1-4)GlcNAc
Outline: as §1

[11] = biological target: Gal(b1-3)[Neu5Ac(b2-6)]GalNAc
Outline: as §1

[12] = biological target: Gal(b1-4)GlcNAc(b1-3)Gal(b1-4)Glc
Outline: as §1

Gal6S(b1-3)GlcNAc6S = biological target: Gal6S(b1-3)GlcNAc6S
Outline: as §1

Gal6S(b1-4)Glc = biological target: Gal6S(b1-4)Glc
Outline: as §1

GalNAc(b1-3)Gal = biological target: GalNAc(b1-3)Gal
Outline: as §1

[13] = biological target: GalNAc(b1-3)Gal(a1-6)Gal(b1-4)Glc
Outline: as §1

GalNAc(b1-3)GalNAc = biological target: GalNAc(b1-3)GalNAc
Outline: as §1

[14] = biological target: GalNAc(b1-4)GlcNAc(b1-2)Man(a1-3)[GalNAc(b1-4)GlcNAc(b1-2)Man(a1-6)]Man(b1-4)GlcNAc(b1-4)GlcNAc
Outline: as §1

Glc(a1-6)Glc(a1-6)Glc = biological target: Glc(a1-6)Glc(a1-6)Glc
Outline: as §1

[15] = biological target: GlcNAc(a1-4)Gal(b1-4)GlcNAc(b1-3)Gal(b1-4)GlcNAc
Outline: as §1

[16] = biological target: GlcNAc(a1-4)Gal(b1-4)GlcNAc(b1-3)Gal(b1-4)[Fuc(a1-3)]GlcNAc(b1-3)Gal(b1-4)[Fuc(a1-3)]GlcNAc
Outline: as §1

[17] = biological target: GlcNAc(b1-2)Man(a1-3)[GlcNAc(b1-2)Man(a1-6)]Man(b1-4)GlcNAc(b1-4)GlcNAc
Outline: as §1

[18] = biological target: GlcNAc(b1-2)[GlcNAc(b1-6)]Man(a1-6)[GlcNAc(b1-2)Man(a1-3)][GlcNAc(b1-4)]Man(b1-4)GlcNAc(b1-4)GlcNAc
Outline: as §1

[19] = biological target: Man(a1-2)Man(a1-2)Man(a1-3)Man
Outline: as §1

[20] = biological target: Man(a1-2)Man(a1-3)[Man(a1-2)Man(a1-6)]Man(a1-6)[Man(a1-2)Man(a1-2)Man(a1-3)]Man
Outline: as §1

[21] = biological target: Man(a1-3)[Man(a1-6)]Man(a1-6)[Man(a1-3)]Man(b1-4)GlcNAc(b1-4)GlcNAc
Outline: as §1

[22] = biological target: Neu5Ac(a2-3)Gal(b1-3)GlcNAc(b1-3)Gal(b1-4)GlcNAc
Outline: as §1

[23] = biological target: Neu5Ac(a2-3)Gal(b1-3)[Neu5Ac(a2-3)Gal(b1-4)]GlcNAc
Outline: as §1

[24] = biological target: Neu5Ac(a2-3)Gal(b1-3)[Neu5Ac(a2-6)]GalNAc
Outline: as §1

[25] = biological target: Neu5Ac(a2-3)Gal(b1-4)[Fuc(a1-3)]GlcNAc(b1-3)Gal
Outline: as §1

[26] = biological target: Neu5Ac(a2-8)Neu5Ac(a2-3)Gal(b1-4)Glc
Outline: as §1

[27] = biological target: Neu5Ac(a2-8)Neu5Ac(a2-3)[Gal(b1-3)GalNAc(b1-4)]Gal(b1-4)Glc
Outline: as §1

Neu5Gc(a2-6)GalNAc = biological target: Neu5Gc(a2-6)GalNAc
Outline: as §1

B1: Intelectin 1 (Homo sapiens), Q8WWA0 (protein)
chain: MNQLSFLLFLIATTRGWSTDEANTYFKEWTCSSSPSLPRSCKEIKDECPSAFDGLYFLRTENGVIYQTFCDMTSGGGGWTLVASVHENDMRGKCTVGDRWSSQQGSKAVYPEGDGNWANYNTFGSAEAATSDDYKNPGYYDIQAKDLGIWHVPNKSPMQHWRNSSLLRYRTDTGFLQTLGHNLFGIYQKYPVKYGEGKCWTDNGPVIPVVYDFGDAQKTASYYSPYGQREFTAGFVQFRVFNNERAANALCAGMRVTGCNTEHHCIGGGGYFPEASPQQCGDFSGFDWSGYGTHVGYSSSREITEAAVLLFYR
glycan array binding signal (z-score) (Fuc(a1-2)Gal): 2.53 | glycan array binding signal (z-score) (Fuc(a1-2)Gal(b1-3)GalNAc): -0.327 | glycan array binding signal (z-score) [1]: 0.742 | glycan array binding signal (z-score) (Fuc(a1-2)Gal(b1-3)GlcNAc): 0.069 | glycan array binding signal (z-score) [2]: 0.22 | glycan array binding signal (z-score) [3]: 4.21 | glycan array binding signal (z-score) [4]: -0.244 | glycan array binding signal (z-score) [5]: 1.21 | glycan array binding signal (z-score) [6]: -0.387 | glycan array binding signal (z-score) [7]: 0.394 | glycan array binding signal (z-score) (Gal(a1-3)GalNAc): -0.41 | glycan array binding signal (z-score) [8]: 0.06 | glycan array binding signal (z-score) [9]: 0.042 | glycan array binding signal (z-score) [10]: 1.33 | glycan array binding signal (z-score) [11]: 2.22 | glycan array binding signal (z-score) [12]: 0.614 | glycan array binding signal (z-score) (Gal6S(b1-3)GlcNAc6S): 1.05 | glycan array binding signal (z-score) (Gal6S(b1-4)Glc): -0.449 | glycan array binding signal (z-score) (GalNAc(b1-3)Gal): 2.09 | glycan array binding signal (z-score) [13]: -0.442 | glycan array binding signal (z-score) (GalNAc(b1-3)GalNAc): -0.802 | glycan array binding signal (z-score) [14]: 0.358 | glycan array binding signal (z-score) (Glc(a1-6)Glc(a1-6)Glc): 0.027 | glycan array binding signal (z-score) [15]: 3.85 | glycan array binding signal (z-score) [16]: 3.27 | glycan array binding signal (z-score) [17]: -0.457 | glycan array binding signal (z-score) [18]: 0.148 | glycan array binding signal (z-score) [19]: 1.53 | glycan array binding signal (z-score) [20]: -0.313 | glycan array binding signal (z-score) [21]: -0.432 | glycan array binding signal (z-score) [22]: 0.545 | glycan array binding signal (z-score) [23]: -0.157 | glycan array binding signal (z-score) [24]: -0.094 | glycan array binding signal (z-score) [25]: -0.21 | glycan array binding signal (z-score) [26]: 0.12 | glycan array binding signal (z-score) [27]: 0.572 | glycan array binding signal (z-score) (Neu5Gc(a2-6)GalNAc): 0.523
